Screening results from PubChem BioAssay.
ATXN viability: reduces viability in counter-screen for ATXN expression inhibitors | S2 cells (HEK-293 line with an ATXN2-luciferase reporter) viability, CellTiter-Fluor protease fluorescence, 24 h | Potency, µM (doses to about 56.7 µM), hits mostly cytotoxic | 400,000 compounds, 0.49% hits | AID 651635; further: nearly all actives have a fitted effect of over 40% in size
ATXN2 expr inh: inhibitors of ATXN2 expression; HEK-293 ATXN2-luciferase reporter, luminescence, 24 h; 360,000 compounds, 0.72% hits; Potency, µM (series often up to 57 µM), without a hit: top-dose activity change, negative = inhibition, most hits filed as inhibitors; further: on the % scale 0 is the no-effect control and ±100 the full control effect; nearly all actives have a fitted effect of over 55% in size
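ATXN2-luciferase reporter cells (luciferase flanked by upstream and downstream ATXN2 gene portions) were treated 24 h at 37 °C with compounds at up to 57 uM. SteadyGlo luminescence gave expression; GF-AFC fluorescence gave viability.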
HT1080-NT tox: kills 2HG-producing HT-1080-NT fibrosarcoma cells. HT-1080-NT fibrosarcoma viability, CellTiter-Glo ATP luminescence, 48 h. Potency, µM (series often up to 46.1 µM), for inactives: at the top dose activity, negative = less viability, usual class: cytotoxic. 360,000 compounds, 1.6% hits. AID 686970;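 further: NT is the 2HG producing partner of a matched IDH1 knockdown line; 0% = DMSO-treated cells and -100% = media-only wells without cells; nearly all actives have a fitted effect of over 55% in size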
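Viability of the 2HG-overproducing fibrosarcoma line after 48 hours of compound exposure at 37 degrees C was determined by luminescence with CellTiter-Glo, and concentration-effect curves were then fitted and categorized.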
KB-3-1 tox: KB-3-1 parental cell cytotoxicity; KB-3-1 viability, CellTiter-Glo ATP luminescence, 72 h; Potency, µM (top dose mostly 46.1 µM), hits mostly cytotoxic; 400,000 compounds, 1.4% hits; further: on the % scale 0 is the no-effect control and ±100 the full control effect; nearly all actives have a fitted effect of over 60% in size
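Cytotoxicity in the drug-sensitive parental line KB-3-1 was scored as loss of CellTiter-Glo luminescence following 72 h incubation with compound. Values come from curve fitting of normalized concentration-response data.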
KB-V1 MDR tox: kills drug-selected multidrug resistant KB-V1 cells; KB-V1 MDR cells viability, CellTiter-Glo, 72 h; Potency, µM (doses to about 46.1 µM), usual class: cytotoxic; 400,000 compounds, 3.4% hits; further: on the % scale 0 is the no-effect control and ±100 the full control effect; nearly all actives have a fitted effect of over 60% in size
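Compound-treated KB-V1 multidrug-resistant cells, 72 h, 37 degrees C; viability by CellTiter-Glo. Fitted qHTS curves give the values.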
HT1080 IDH1KD tx: kills HT-1080 cells with IDH1 knockdown; Potency, µM (titrated, usually from 46.1 µM), inactives show at the highest dose activity, negative = toxicity, most hits filed as cytotoxic; 360,000 compounds, 2% hits; AID 686971; HT-1080 IDH1 knockdown viability, ATP luminescence, 48 h;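 further: 0% = DMSO wells and -100% = cell-free medium wells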
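Luminescent ATP read-out (CellTiter-Glo, 10 min at room temperature) after 48 h compound exposure at 37 °C gave viability of IDH1-knockdown HT-1080 cells. Activity was normalised to DMSO and cell-free wells, then fitted as concentration-response curves.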
* hit, by the source's call; i = inactive; ? = inconclusive; . = no result given; ! = repeats disagree. Hits are enriched below; roughly 6.2% of the tested compounds scored in any of these assays. The call rests on the fitted dose curve; in most records, active means well fitted curve in the direction sought with a large enough effect; inconclusive means small, poorly fitted or top-dose-only effect, or another doubt; inactive means no such curve, though single readings can be large; an effect the other way counts as inactive or inconclusive. Potency means the concentration at half of the fitted maximal effect.

SMILES	ATXN viability	ATXN2 expr inh	HT1080-NT tox	KB-3-1 tox	KB-V1 MDR tox	HT1080 IDH1KD tx
O=C(CSc1nc2ccccc2s1)N1c2ccccc2Sc2ccccc21	i	-15.1%	-0.4%	?	20.6µM*	-15.4%
CCc1ccc2c(c1)C(=O)C(=O)N2CCS(=O)(=O)c1ccccc1	i	.	-7.6%	i	i	-0.3%
CCCCn1nnnc1C(c1ccccc1)N1CCN(CC)CC1 (configuration not stated)	i	-8.2%	12.0%	i	?	9.7%
COCCNC(=O)Cn1ncc2c(C)n(Cc3ccc(C)cc3)c(C)c2c1=O	.	.	.	i	i	.
CCn1c(-c2csc(C(C)C)c2)n[nH]c1=S	i	9.7%	-0.3%	i	20.6µM*	2.9%
Cc1nnc(C)n1/N=C/c1c(O)ccc2ccccc12	i	.	-7.7%	i	?	1.3%
CCC(C)(C)c1ccc(OCCCC[n+]2ccc(C)cc2)c(C(C)(C)CC)c1	?	20µM*	?	11.6µM*	i	?
Cc1nc(NCc2ccco2)c2c3c(sc2n1)CCC3	i	29.5%	?	?	i	?
Cc1cc(C)n(-c2nnc(NCc3ccc(Cl)cc3)nn2)n1	i	-9.1%	-15.2%	i	i	-28.0%
CCNC(=O)CCCC=CC[C@@H]1[C@H](C=CC(O)CCc2ccccc2)[C@@H](O)C[C@@H]1O (some centres not stated)	.	-2.6%	.	.	.	.
COCCCNc1oc(-c2ccc(COc3ccccc3C)o2)nc1C#N	?	?	.	i	i	.
COCc1ccc(CN2CCC(C(=O)Nc3cccc(-c4cccc(Cl)c4)c3)CC2)o1	?	?	14.6µM*	?	?	16.4µM*
CC(C)NC(=O)Cn1ccc2cc(S(=O)(=O)N3CCCCCC3)ccc21	i	-7.0%	.	i	i	.
CCc1ccccc1NC(=O)CN1C(=O)c2cccnc2Oc2ccc(Cl)cc21	.	.	.	i	i	.
CCCCCCC[N+](CC)(CC)CCCCc1ccc(Cl)cc1	?	22.4µM*!	6.51µM*	?	i	6.51µM*
C[C@]12c3[nH]c4cc(-c5ccco5)ccc4c3CCN1C(=O)[C@@H](CC(=O)NCC13CC4CC(CC(C4)C1)C3)C[C@@H]2C(=O)N1CCOCC1	?	?	?	?	23.1µM*	18.4µM*
O=C(CCC(=O)Nc1ccc(F)cc1)N/N=C/c1ccc(O)cc1O	i	-29.3%	-13.4%	i	i	-17.9%
CCCCCCCCCCCCOCCO	i	15.0%	.	.	.	.
COc1cc2oc(=O)cc(-c3ccc(-c4ccc(OC(F)(F)F)cc4)cc3)c2c(OC)c1OC	i	7.5%	15.6%	i	i	12.4%
FC(F)(F)c1cc(CO[C@@H]2CCCN[C@@H]2c2ccccc2)cc(C(F)(F)F)c1	.	?	?	i	i	23.1µM*
O=C(CC1(O)C(=O)N(C/C=C/c2ccccc2)c2ccccc21)c1ccccn1 (configuration not stated)	i	-24.9%	?	?	?	10µM*
COc1ccccc1Nc1nc(N)nc(CSc2nccc(C)n2)n1	i	8.7%	2.4%	i	i	3.5%
CCCCC(C)Sc1nc2c([nH]1)c(=S)n(C)c(=O)n2C (configuration not stated)	?	-28.1%	7.8%	?	4.11µM*	?
O=c1c2ccccc2nc(COc2ccccc2)n1/N=C/c1cn[nH]c1-c1ccccc1	i	-6.3%	-24.0%	i	20.6µM*	-26.8%
O=C(O)c1cccc(CN2C(=O)S/C(=C/c3cccc([N+](=O)[O-])c3)C2=O)c1	i	-21.6%	?	i	i	16.4µM*
SMILES	ATXN viability	ATXN2 expr inh	HT1080-NT tox	KB-3-1 tox	KB-V1 MDR tox	HT1080 IDH1KD tx
O=[N+]([O-])c1ccc(NN=Cc2cc(Br)ccc2O)nc1	?	?	7.31µM*	i	?	4.61µM*
Cc1ccc(Cc2c(C3CCCCC3)nc3ccc(Br)cn23)cc1	?	-25.8%	?	i	i	?
CCOC(=O)c1ccc(NC(=O)c2nc(SC(C)C)ncc2Cl)cc1	i	-23.7%	.	i	i	.
CC(=O)Nc1cccc(-c2ccnc3c2CC(C)(C(=O)Nc2ccc4c(c2)OCO4)O3)c1 (configuration not stated)	?	-17.3%	?	2.31µM*	8.2µM*	?
O=C(Nc1ccc(N2CCN(C(=O)c3cccs3)CC2)c(Cl)c1)c1cccnc1	i	22.4µM*	-20.3%	i	i	-27.6%
O=C(c1ccco1)N1CCN(c2ccc([N+](=O)[O-])cc2Cl)CC1	i	3.9%	-6.4%	i	?	-3.6%
CCOC(=O)N1CCC2(CC1)OC(=O)C(C)=C2C(=O)NCc1cccc(OC)c1	.	.	.	i	i	.
Cc1nn(C)cc1C(C(=O)NC1CCCCC1)N(C(=O)Cc1cccs1)c1ccc(C(C)C)cc1 (configuration not stated)	i	-11.4%	?	?	2.91µM*	?
COc1cccc(C(=O)NCCS(=O)(=O)N(C)C2CCCCC2)c1	?	9.6%	4.5%	i	11.6µM*	16.1%
COCCn1c(C)cc(C2=NNC(=NC3CC3)SC2)c1C	?	0.212µM*	?	i	?	?
COc1cc(C(=O)ON=C2C=C(C)C(=O)C(C)=C2)cc(OC)c1OC	i	29.4%	-6.3%	i	i	-9.1%
CCN(CC)c1ccc(NC(=O)CSc2nc(C3CC3)nc3ccccc23)cc1C	i	-16.9%	9.2µM*	4.61µM*	6.51µM*	6.51µM*
CC(O)(COc1ccccc1)c1ccc2c(c1)CN(Cc1ccc3nsnc3c1)CCO2 (configuration not stated)	i	.	.	.	.	.
CC1CN(C(=O)c2cc(S(=O)(=O)N3CCCCC3)ccc2Cl)CC(C)O1 (configuration not stated)	?	5.2%	11.6%	i	20.6µM*	5.5%
Cc1cccc(N(C)C(=O)C2CCN(S(=O)(=O)c3cccc4nonc34)CC2)c1	?	-13.4%	.	i	i	.
COC(=O)c1ccc(NC(=O)CC2C(=O)N(c3ccc(C)cc3)C(=O)N2CC(C)C)cc1 (configuration not stated)	i	-2.6%	3.5%	i	23.1µM*	-19.0%
COc1cccc(-c2nc(NC(C)(C)C)c3ccccc3n2)c1O	i	-0.3%	?	?	23.1µM*	?
CCN(CC)CCn1nc2c3c(cccc3c1=O)-c1ccccc1-2	?	10µM*	14.6µM*	?	5.8µM*	20.6µM*
CSc1nc(SCC(=O)NC(c2ccccc2)c2ccccc2)c2c3c(sc2n1)CN(C)CC3	28.2µM*	20µM*	-27.8%	?	?	?
CCC1(c2ccccc2)ON(c2c(Br)cccc2Br)C1=O (configuration not stated)	?	22.4µM*	?	i	?	18.4µM*
